Results filed as inconclusive are left out. Active and inactive are the calls of the source. The call rests on the fitted dose curve; in most records, active means well fitted cell-killing curve with a large enough effect; inconclusive means small, poorly fitted or top-dose-only effect, or effect the other way; inactive means no such curve, though single readings can be large or run the other way.
Experiment: qHTS of pediatric cancer cell lines to identify multiple opportunities for drug repurposing: Confirmatory screen for Rh30 cells (AID 1347126); further: nearly all actives have a fitted effect of over 55% in size
Details: Rh30 rhabdomyosarcoma cell viability; series mostly up to 45.9 µM; activity change, negative = cytotoxic: at the top concentration
Text: Drug repurposing or repositioning has been offered as a strategy for drug development in oncology programs. This approach has special potential for childhood cancers and other rare or orphan diseases, where the expected return on new drug development has been a disincentive to pharmaceuticals.
In this project we exploit the poly-pharmacology of drugs to discover new indications via phenotypic screening of a panel of 19 well-characterized cell lines derived from solid tumors seen in children and adolescents. The goal is to identify approved drugs with previously unrecognized anticancer properties that has the potential to reveal new mechanisms and biological processes involved in carcinogenesis or drug resistance. We employed a titration-based paradigm (quantitative high-throughput screening or qHTS), where all compounds were tested at multiple concentrations for their effect on cell viability. Concentration-response curves (CRCs) were derived directly from the primary screen, and both potency and efficacy values were used to identify compounds with robust bioactivity profiles. We screened the NIH Chemical Genomics Center (NCGC) Pharmaceutical Collection (NPC) and Mechanism Interrogation Plate (MIPE) small molecule collections of approved and investigational compounds against these cell lines; and measured metabolically active cells after 48 hours of compound treatment as a proxy for cell viability.
Assay Submitter: Nathalia J. Martinez, National Center for Advancing Translational Sciences, National Institutes of Health, Rockville, MD, USA; email: natalia.martinez@nih.gov
[1] Shen, M et al. Quantitative high-throughput phenotypic screening of pediatric cancer cell lines identifies multiple opportunities for drug repurposing. Oncotarget 2017 Dec 19;9(4):4758-4772. PMID 29435139.
The cells were obtained from University of North Carolina (UNC), Pediatric Preclinical Testing Program (PPT), and Coriell Institute (CI).
qHTS cell viability assay:
Cells were assayed in growth media at a density of 500-1,000 cells/well. Five microliters of cells were dispensed into 1,536-well, white, solid-bottom, TC-treated plates (Greiner Bio One) using a multidrop dispenser and incubated at 37 degrees C, 5% CO2, under a humidified atmosphere for 5 hours. Twenty-three nanoliters of compounds and controls (neutral control DMSO or positive control bortezomib at final concentration of 2.3 µM) were subsequently transferred by Kalypsys pintool. For primary screens, the MIPE collection was tested at 11-point dilutions (final concentrations range from 0.78 nM to 46 µM) and the NPC collection at 8-point dilutions (final concentrations range from 0.59 nM to 46 µM). Compounds tested in follow-up screens were assayed at 11-point dilutions. Cells were incubated for 48 hours, followed by addition of 3 µL of CellTiter-Glo (Promega). After a 15 min incubation at room temperature, samples were analyzed for luminescence intensity using a ViewLux High-throughput CCD imager equipped with clear filters.
For `CCC(C)(C)C(=O)O[C@H]1C[C@@H](C)C=C2C=C[C@H](C)[C@H](CC[C@@H]3C[C@@H](O)CC(=O)O3)[C@H]21`, the Potency was 16500 nM (active). With `COc1ccc(-c2ccc3c(N4CCOC[C@H]4C)nc(N4CCOC[C@H]4C)nc3n2)cc1CO` the Potency was 185 nM (active). In the case of `CS(=O)(=O)c1ccc(C(=O)Nc2ccc(Cl)c(-c3ccccn3)c2)c(Cl)c1`, the “activity change, negative = cytotoxic” value is reported as -9.34% (inactive). With `COc1ccc(-c2ccc3c(N4CCOCC4)nc(N4C[C@@H](C)O[C@@H](C)C4)nc3n2)cc1CO` the Potency was 657 nM (active). For `CNCc1ccc(-c2[nH]c3cc(F)cc4c3c2CCNC4=O)cc1`, the “activity change, negative = cytotoxic” value was -7.54% (inactive). For `CCOc1ccn(-c2ccc(F)cc2)c(=O)c1C(=O)Nc1ccc(Oc2ccnc(N)c2Cl)c(F)c1`, the “activity change, negative = cytotoxic” value was 3.86% (inactive). With `C[C@]1(c2nc3c(C(N)=O)cccc3[nH]2)CCCN1` the “activity change, negative = cytotoxic” value was 8.54% (inactive). In the case of `O=NN(CCCl)C(=O)NCCCl`, the “activity change, negative = cytotoxic” value is reported as -7.49% (inactive). In the case of `COc1cccc2cc(-c3nc(C4CCC(C(=O)O)CC4)n4ncnc(N)c34)[nH]c12` (centres undefined), the Potency is reported as 10400 nM (active). In the case of `Cc1oncc1C(=O)Nc1ccc(C(F)(F)F)cc1`, the “activity change, negative = cytotoxic” value is reported as -9.86% (inactive). For `Nc1nc2ccc(OC(F)(F)F)cc2s1`, the “activity change, negative = cytotoxic” value was -11% (inactive). With `CC(C=CC1=C(C)CCCC1(C)C)=CC=CC(C)=CC(=O)O` the “activity change, negative = cytotoxic” value was -0.698% (inactive). In the case of `NCCCC(N)(C(=O)O)C(F)F` (centres undefined), the “activity change, negative = cytotoxic” value is reported as 23% (inactive). For `Nc1nc2c(ncn2COCCO)c(=O)[nH]1`, the “activity change, negative = cytotoxic” value was 0% (inactive). For `O=C(NOC[C@H](O)CO)c1ccc(F)c(F)c1Nc1ccc(I)cc1F`, the “activity change, negative = cytotoxic” value was -10.7% (inactive). For `COCC(=O)NCC=Cc1ccc2ncnc(Nc3ccc(Oc4ccc(C)nc4)c(C)c3)c2c1`, the Potency was 2930 nM (active). With `CCC(C)n1ncn(-c2ccc(N3CCN(c4ccc(OC[C@H]5CO[C@](Cn6cncn6)(c6ccc(Cl)cc6Cl)O5)cc4)CC3)cc2)c1=O` (some centres undefined) the “activity change, negative = cytotoxic” value was -19.4% (inactive). With `COc1cc(Nc2ncc3c(n2)-c2ccc(Cl)cc2C(c2c(F)cccc2OC)=NC3)ccc1C(=O)O` the “activity change, negative = cytotoxic” value was 5.31% (inactive). With `Cn1cnc2c(F)c(Nc3ccc(Br)cc3Cl)c(C(=O)NOCCO)cc21` the “activity change, negative = cytotoxic” value was 0.675% (inactive). With `COc1cc2nccc(Oc3ccc(NC(=O)NC4CC4)c(Cl)c3)c2cc1C(N)=O` the “activity change, negative = cytotoxic” value was -7.04% (inactive). In the case of `Cc1c(C)c2c(c(C)c1O)CCC(C)(COc1ccc(CC3SC(=O)NC3=O)cc1)O2` (centres undefined), the “activity change, negative = cytotoxic” value is reported as -0.954% (inactive). In the case of `COc1ccc(-c2oc3cc(OC)ccc3c2C(=O)c2ccc(C#N)cc2)cc1`, the “activity change, negative = cytotoxic” value is reported as 0.649% (inactive). With `Nc1nc2[nH]cc(CCc3ccc(C(=O)N[C@@H](CCC(=O)O)C(=O)O)cc3)c2c(=O)[nH]1` the “activity change, negative = cytotoxic” value was -13.2% (inactive). In the case of `O=C(c1cc(Cc2n[nH]c(=O)c3ccccc23)ccc1F)N1CCN(C(=O)C2CC2)CC1`, the “activity change, negative = cytotoxic” value is reported as 5.79% (inactive). For `CCN(CC)CCCC(C)Nc1ccnc2cc(Cl)ccc12` (centres undefined), the “activity change, negative = cytotoxic” value was 4.64% (inactive). In the case of `Cc1c(CN2CCN(C(=O)C(C)C)CC2)sc2c(N3CCOCC3)nc(-c3cnc(N)nc3)nc12`, the Potency is reported as 928 nM (active). In the case of `CO[C@@H]1[C@H](N(C)C(=O)c2ccccc2)C[C@H]2O[C@]1(C)n1c3ccccc3c3c4c(c5c6ccccc6n2c5c31)C(=O)NC4`, the “activity change, negative = cytotoxic” value is reported as 1.75% (inactive). In the case of `OC(CN1CCC(Cc2ccc(F)cc2)CC1)c1ccc(Cl)cc1` (centres undefined), the “activity change, negative = cytotoxic” value is reported as -15.3% (inactive). With `Cc1cn[nH]c1` the “activity change, negative = cytotoxic” value was 6.71% (inactive).
On the % scale 0 is the no-effect control and ±100 the full control effect; potency means the concentration at half of the fitted maximal effect.
